Experimental data: PubChem BioAssay (NCI)
This is part of a sample that, as a whole, favours compounds with a hit. Of some 83,000 tested, about 20% had one in any assay.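 Interpretation: 100, growth as untreated; towards 0, rising growth inhibition; 0, no net growth; 0 to -100, cell death. Compounds scoring below 10 were considered active.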 Active and inactive are the calls of the source.

Legend:
Experiment in all cases: NCI-60 one-dose screen, 48 h (100 = growth as untreated, 0 = no growth, -100 = all killed)
Details in all cases: 10 µM unless noted
HT29 colon = system: HT29 colon
SNB-75 CNS = system: SNB-75 CNS
SNB-19 CNS = system: SNB-19 CNS
U251 CNS = system: U251 CNS
SK-MEL-5 melanoma = system: SK-MEL-5 melanoma
UACC-62 melanoma = system: UACC-62 melanoma
LOX IMVI melanoma = system: LOX IMVI melanoma
SK-MEL-2 melanoma = system: SK-MEL-2 melanoma
EKVX NSCLC = system: EKVX NSCLC
SN12C renal = system: SN12C renal
UO-31 renal = system: UO-31 renal
TK-10 renal = system: TK-10 renal
ACHN renal = system: ACHN renal
CAKI-1 renal = system: CAKI-1 renal
A498 renal = system: A498 renal
CCRF-CEM leukemia = system: CCRF-CEM leukemia
MOLT-4 leukemia = system: MOLT-4 leukemia
SR leukemia = system: SR leukemia
SK-MEL-28 melanoma = system: SK-MEL-28 melanoma

Measured: growth

CC(=O)Oc1c(C)c(OC(C)=O)c2c(c1C(C)=O)OC1CC(=O)C(C(C)=O)=C(O)C21C (stereo not drawn)
inactive: HT29 colon 100% | SNB-75 CNS 94.7% | SNB-19 CNS 95.4% | U251 CNS 91.6% | SK-MEL-5 melanoma 95.4% | UACC-62 melanoma 95.9% | LOX IMVI melanoma 86.7% | SK-MEL-2 melanoma 107% | EKVX NSCLC 96.9% | SN12C renal 95.5% | UO-31 renal 89% | TK-10 renal 109% | ACHN renal 97% | CAKI-1 renal 99.3% | A498 renal 136% | CCRF-CEM leukemia 102% | MOLT-4 leukemia 64%

O=C(Nc1cccc([N+](=O)[O-])c1)c1cccc(C(=O)Nc2cccc([N+](=O)[O-])c2)c1
active: SNB-75 CNS -40.4%
inactive: HT29 colon 88.5% | SNB-19 CNS 60.3% | U251 CNS 31.8% | SK-MEL-5 melanoma 94% | UACC-62 melanoma 75.1% | LOX IMVI melanoma 67.6% | SK-MEL-2 melanoma 63.7% | EKVX NSCLC 84.3% | SN12C renal 45.7% | UO-31 renal 56.7% | TK-10 renal 65.5% | ACHN renal 64.7% | CAKI-1 renal 85.3% | A498 renal 92.5% | CCRF-CEM leukemia 116% | MOLT-4 leukemia 99.3% | SR leukemia 83.9%

O=C1OC(c2ccc(-c3ccccc3)cc2)=C/C1=C/c1cccs1
active: CCRF-CEM leukemia -27.1%
inactive: HT29 colon 125% | SNB-75 CNS 95.7% | SNB-19 CNS 131% | U251 CNS 100% | SK-MEL-5 melanoma 78.2% | UACC-62 melanoma 74.6% | LOX IMVI melanoma 99.4% | SK-MEL-28 melanoma 102% | EKVX NSCLC 78.8% | SN12C renal 80.9% | UO-31 renal 82.9% | TK-10 renal 86.8% | ACHN renal 85.7% | CAKI-1 renal 81.7% | MOLT-4 leukemia 87.3% | SR leukemia 91.5%

COc1ccc2c(c1)C(=O)/C(=C/c1cccc(OCC(=O)c3ccccc3)c1)CC2
inactive: HT29 colon 80.9% | SNB-75 CNS 112% | SNB-19 CNS 100% | U251 CNS 76.9% | SK-MEL-5 melanoma 39.3% | UACC-62 melanoma 70.2% | LOX IMVI melanoma 70.3% | SK-MEL-28 melanoma 106% | SK-MEL-2 melanoma 67.3% | EKVX NSCLC 75.8% | SN12C renal 114% | TK-10 renal 107% | ACHN renal 94.4% | CAKI-1 renal 80.4% | A498 renal 89.2% | MOLT-4 leukemia 52.7% | SR leukemia 11.1%
active: UO-31 renal 9.87%

O=c1cc(-c2cccnc2)oc2c1ccc1ccccc12
inactive: HT29 colon 59% | SNB-75 CNS 54.4% | SNB-19 CNS 64.7% | U251 CNS 48.8% | SK-MEL-5 melanoma 63.3% | UACC-62 melanoma 70.3% | LOX IMVI melanoma 75.5% | SK-MEL-2 melanoma 110% | EKVX NSCLC 86.3% | SN12C renal 80.3% | UO-31 renal 60.5% | TK-10 renal 114% | ACHN renal 69.6% | CAKI-1 renal 72.9% | A498 renal 61.6% | CCRF-CEM leukemia 88.1% | MOLT-4 leukemia 103% | SR leukemia 39.3%

NC(=Nc1ccccc1)SCCCCSC(N)=Nc1ccccc1
inactive: HT29 colon 94.8% | SNB-75 CNS 68% | SNB-19 CNS 99.3% | U251 CNS 72.4% | SK-MEL-5 melanoma 93.7% | UACC-62 melanoma 66.5% | SK-MEL-28 melanoma 96.7% | SK-MEL-2 melanoma 98.5% | EKVX NSCLC 80.4% | SN12C renal 87% | UO-31 renal 31% | TK-10 renal 97.3% | ACHN renal 75.4% | CAKI-1 renal 74.2% | A498 renal 82.3% | MOLT-4 leukemia 70.3%

COc1cc(C(=O)/C=C/c2cccnc2Nc2ccccc2)cc(OC)c1OC
active: HT29 colon -70.2% | SNB-75 CNS -16% | SNB-19 CNS -72.5% | U251 CNS -94.8% | SK-MEL-5 melanoma -99.4% | UACC-62 melanoma -84.2% | LOX IMVI melanoma -49.9% | SK-MEL-28 melanoma -97.5% | SK-MEL-2 melanoma -56.5% | EKVX NSCLC -5.31% | SN12C renal -92.6% | UO-31 renal -99.5% | TK-10 renal -13% | ACHN renal -99.2% | CAKI-1 renal -22.6% | CCRF-CEM leukemia -16% | MOLT-4 leukemia -1.45% | SR leukemia 1.47%

CCC(C)CC(C)C(=O)c1c(O)ccn(OC)c1=O (stereo not drawn)
inactive: HT29 colon 124% | SNB-75 CNS 88% | SNB-19 CNS 78% | U251 CNS 60.6% | SK-MEL-5 melanoma 84% | UACC-62 melanoma 92.3% | LOX IMVI melanoma 32.4% | SK-MEL-28 melanoma 77.6% | SK-MEL-2 melanoma 102% | SN12C renal 69.7% | UO-31 renal 58.3% | TK-10 renal 98.7% | ACHN renal 46.1% | CAKI-1 renal 92.9% | A498 renal 98.7% | CCRF-CEM leukemia 39.8% | MOLT-4 leukemia 68.1% | SR leukemia 47.1%

CCOC(=O)c1c2c(c(C)n1Cc1ccccc1)-c1nc(N)ncc1CC2
inactive: HT29 colon 115% | SNB-75 CNS 90.3% | SNB-19 CNS 101% | U251 CNS 106% | SK-MEL-5 melanoma 105% | UACC-62 melanoma 77.2% | LOX IMVI melanoma 92.6% | SK-MEL-28 melanoma 128% | SK-MEL-2 melanoma 125% | EKVX NSCLC 88.9% | SN12C renal 102% | UO-31 renal 79.7% | TK-10 renal 103% | ACHN renal 92.2% | A498 renal 88.2% | CCRF-CEM leukemia 93.7% | MOLT-4 leukemia 95.7% | SR leukemia 86.2%
